Screen size: about 360,000 compounds; about 3,100 (0.86%) were called active.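 How the source made its calls: active means at least 50% inhibition at 5 µM, scaled per plate between neutral and stimulator controls; inactive means the rest.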 The sample as a whole holds a higher share of actives than the screen did.

The assay in a line: NF-kB reporter blockers in CF airway cells – cell-based, GFP fluorescence, uHTS, primary screen (AID 588850).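 Further: PAF is a Pseudomonas aeruginosa culture filtrate used as stimulus; plate controls were PAF-stimulated DMSO wells for no effect and unstimulated DMSO wells for full effect.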 The conditions noted are these: KKLEB NF-kB-GFP reporter, PAF-induced, GFP fluorescence overnight; at 5 µM; active compounds read high.
For the compound `O=C(Nc1ccn(Cc2ccccc2)n1)c1n[nH]c([N+](=O)[O-])c1Cl`, the inhibition (as a rule, the relative decrease from the control value, in per cent) was -15.6% (inactive).

In the case of `COc1cccc(C(NC(C)=O)c2nc(-c3ccccc3OC)cs2)c1` (configuration not stated), the inhibition is -4% (inactive). In the case of `S=c1[nH]nc2c3c4c(sc3ncn12)CCCC4`, the inhibition was -4% (inactive). The value for `CC(=O)Nc1ccc(SCC(=O)NC(=O)c2ccc(Cl)cc2)cc1` was -19.2% (inactive); that for `COCCCN(C(=S)Nc1c(C)cc(C)cc1C)C(C)c1ccncc1` (configuration not stated) was -10.4% (inactive); that for `COc1ccc(NC(=O)c2sc3nc(C)nc(N4CCN(c5ccccn5)CC4)c3c2C)c(OC)c1` was 53.3% (active). As to `CCn1c(SCC(=O)NC2CC2)nnc1-c1ccccc1OC`, the inhibition was -0.4% (inactive). As for `Clc1ccc2c(c1)C1=C(C(c3ccncc3)O2)C(c2ccc(Br)cc2)n2ncnc2N1` (configuration not stated), the inhibition is 52.7% (active). With `CCc1ccc(N(CC(=O)NCc2cccnc2)S(=O)(=O)c2ccccc2)cc1`, the inhibition was -37.4% (inactive). On to `CCCCn1c(N)c(N(CC(C)C)C(=O)c2ccc(Br)o2)c(=O)[nH]c1=O`, for which the inhibition is -29% (inactive). In the case of `O=C(COc1ccc(-n2cnnn2)cc1)Nc1ccccc1Cl`, the inhibition is -3.5% (inactive).

For `O=c1[nH]c(=S)[nH]c(O)c1/C=C1\C=Nc2ccccc21`, the inhibition is 69.3% (active).

In the case of `COc1ccc(NC(=O)C2Cc3c(-c4ccc5c(c4)OCO5)ccnc3O2)cn1` (configuration not stated), the inhibition was 15.9% (inactive). The result for `Cc1[nH]c2ccccc2c1SCC(=O)Nc1nccs1` reads 1% (inactive). Turning to `Cc1cc(-c2n[nH]c(=S)n2/N=C/C(Br)=C/c2ccccc2)n[nH]1`, the inhibition is 87.5% (active). The result for `CC(Nc1ccc([N+](=O)[O-])cc1[N+](=O)[O-])c1ccccc1` (configuration not stated) reads 4.8% (inactive). Regarding `CC(=O)OCC(=O)C1(O)CCC2C3CC(C)C4=CC(=O)CCC4(C)C3C(O)CC21C` (configuration not stated), the inhibition was 73% (active). On to `CCN(CC(=O)NCc1cccs1)C(=O)/C=C/c1ccc(C)cc1`, for which the inhibition is -8.4% (inactive). Turning to `O=C(CCS(=O)(=O)c1ccccc1)Nc1nc2c(s1)CCCC2`, the inhibition was -2.5% (inactive). Regarding `CC(C)Cn1cnc2c1c(=O)n(CC(O)c1ccccc1)c(=O)n2CC(C)C` (configuration not stated), the inhibition was 9% (inactive). As for `CC(C)c1ccc2c(c1)c(SC(C)(C)C)c(CC(C)(C)C(=O)O)n2Cc1ccc(Cl)cc1`, the inhibition is 63.4% (active). The result for `O=[N+]([O-])c1cc(Br)c(O)c(/C=N/Nc2nc3ccccc3s2)c1` reads 63.5% (active). In the case of `O=C(OC12CC3CC(CC(C3)C1)C2)c1ccc(NCc2cc(O)ccc2O)cc1`, the inhibition is 60.3% (active).

With `Cc1cc(OCCCC(=O)Nc2cc(S(=O)(=O)N3CCOCC3)ccc2N2CCOCC2)ccc1Cl`, the inhibition is 7.1% (inactive). Consider `CCc1ccc(NC(=O)Nc2ccncc2)cc1`, for which the inhibition is 16.4% (inactive). The value for `Cc1cccc(NC(=O)c2nc(S(=O)(=O)Cc3ccccc3)ncc2Cl)c1` was 89.1% (active); that for `Cc1nc(C(F)(F)F)ccc1C(=O)N1CCC1(C)C(=O)NS(=O)(=O)c1ccc(F)cc1F` (configuration not stated) was 0.2% (inactive).

Consider `CSCC[C@H](NC(=O)NC1CCCC1)C(=O)O`, for which the inhibition was -10.3% (inactive). For `COc1cccc(CC(=O)N2CCCC(CCC(=O)N3CCN(c4ccccn4)CC3)C2)c1` (configuration not stated), the inhibition is 12.7% (inactive). With `COc1ccc(NC(=S)N2N=CCC2c2ccccc2)cc1` (configuration not stated), the inhibition was 5.1% (inactive). `Cc1cc(C(=O)CCC(=O)NNC(=O)c2ccccc2O)c(C)s1`: the inhibition was -22% (inactive).

Regarding `O=C(c1ccccc1)N1CCN(C(=O)c2cc3nc(-c4ccccc4)cc(C(F)(F)F)n3n2)CC1`, the inhibition is -4.4% (inactive).

Regarding `Cc1ccc(NC(=O)CSc2nnc(CNC(=O)c3ccccc3F)o2)cc1`, the inhibition was -6.4% (inactive).

In the case of `CC(=O)NC(c1ccccc1)c1nc(-c2ccccc2C)cs1` (configuration not stated), the inhibition was -32.5% (inactive).

As for `COc1ccc(/C(N)=N/OC(=O)Cc2ccccc2)cc1`, the inhibition was -28% (inactive). The result for `Cn1c(SCC(=O)NC2CCCCC2)nnc1-c1ccc(N)cc1` reads 3.7% (inactive). In the case of `CC12CCC(=O)C=C1CCC1C2C(O)CC2(C)C1CCC2(O)C(O)CO` (configuration not stated), the inhibition was 24.8% (inactive). Take `CCCCCCCCCCCCCCCC(=O)OC/C=C(C)/C=C/C=C(C)/C=C/C1=C(C)CCCC1(C)C`: the inhibition was -16.9% (inactive). With `NCCCCC(C(=O)O)N(C(=O)OCc1ccccc1)C(=O)OCc1ccccc1` (configuration not stated), the inhibition was 1.1% (inactive). The value for `CC1(C(=O)Nc2cccnc2)Cc2c(-c3ccccc3)ccnc2O1` (configuration not stated) was 14.4% (inactive). In the case of `O=S(=O)(Nc1ccc(O)c2ccccc12)c1ccc(OC(F)(F)F)cc1`, the inhibition is 96% (active). `Cc1ccc(NC(=O)[C@H](Cc2ccccc2)NC(=O)CC[C@H]2O[C@@H](n3ccc(=O)[nH]c3=O)[C@H](O)[C@@H]2O)cc1C`: the inhibition is -33.7% (inactive). Turning to `C[C@H]1CC[C@]2(O[C@@H](CCO)C[C@@H](O)[C@@H]2O)O1`, the inhibition was -22.2% (inactive).

Turning to `COCc1c(C(=O)OCc2c(C)noc2C)oc2ccccc12`, the inhibition is -11.5% (inactive). On to `CC(C)CC1(C(=O)NCc2ccccn2)C=CCN1C(=O)c1ccccc1` (configuration not stated), for which the inhibition is -3.1% (inactive). The value for `CC(C)CCNC(=O)c1[nH]c(C(F)(F)F)nc1-c1ccccc1` was -2.1% (inactive); that for `O=C(Nc1nnc(Cc2ccc(Cl)cc2)s1)c1cccnc1` was 2.8% (inactive). The result for `Oc1c(Cl)cc(Cl)c(Cl)c1Cc1c(O)c(Cl)cc(Cl)c1Cl` reads 65.4% (active); that for `CC(C)(C)C1CCC(C(=O)NCC(c2cccs2)N2CCOCC2)CC1` (configuration not stated), 21.5% (inactive); that for `CCOC(=O)c1c(C)oc2cc(Sc3ccccc3)c(O)c(O)c12`, 6.5% (inactive). Take `O=c1[nH]c(CCl)nc2cc(-c3ccc(Cl)cc3)sc12`: the inhibition is 7.1% (inactive). With `CCOC(=O)N1CCN(C(=O)c2ccccc2SCC(=O)NCC2CCCCC2)CC1`, the inhibition was -2% (inactive).

Regarding `O=c1ccc2c(-c3ccccc3S(=O)(=O)O)c3ccc(O)c(O)c3oc-2c1O`, the inhibition is 22% (inactive).

Take `CN1CCCN(C(=O)C2CCCCC2)CC1`: the inhibition was -5.1% (inactive). The value for `O=C(CNS(=O)(=O)c1cccc(C(F)(F)F)c1)Nc1ccccc1F` was -4.7% (inactive); that for `COc1ccc(CN(C)C(=O)c2cc(-c3ccc(C)cc3C)nc3ccccc23)c(OC)c1OC` was 67.1% (active); that for `COc1ccc2[nH]c(=O)c(CN(Cc3cccnc3)S(=O)(=O)c3ccccc3F)cc2c1` was 82.1% (active). For `CC1(C)Cc2c(sc3nc(SCC(=O)NCc4ccccc4)n(-c4ccccc4)c(=O)c23)CS1`, the inhibition is 4.3% (inactive). Take `CCOC(=O)C1=CC[C@@H](c2ccncc2)N(S(=O)(=O)c2ccc(C)cc2)C1`: the inhibition is 2.5% (inactive). For `C=CCNC(=S)/N=c1/ccccn1Cc1ccccc1`, the inhibition is -16.5% (inactive). For `CSc1ccc(CN2CCC2(C)C(=O)Nc2ccc(C)c(O)c2)cc1` (configuration not stated), the inhibition is 0% (inactive).

Consider `FC(F)Oc1ccc(NC(=S)NCc2ccco2)cc1Cl`, for which the inhibition is -1.9% (inactive). As to `CCOC(=O)C1=CCC2C(=O)N(Cc3ccccc3)C(=O)C12` (configuration not stated), the inhibition was -1.4% (inactive).

On to `O=S(=O)(c1ccc(-c2ccno2)s1)N1CCCCC1`, for which the inhibition was 7.2% (inactive). As to `Cc1ccc(CNC(=O)c2ccc(CS(=O)Cc3cccc(Cl)c3)o2)cc1` (configuration not stated), the inhibition was 1.3% (inactive). Turning to `COc1ccc(CNc2nccs2)cc1`, the inhibition is -5.6% (inactive). On to `O=C(Nc1ccc(F)cc1)Nc1nnc([C@H]2C[C@H](O)[C@@H](CO)O2)s1`, for which the inhibition was 8% (inactive). `CCCCCn1c(=O)c(C(=O)OCC)c(Cl)c2ccccc21`: the inhibition is 9.9% (inactive). The value for `O=C(CCS(=O)(=O)Cc1ccccc1F)NCCCN1CCCCC1` was 5% (inactive); that for `CN=C(NC#N)NCCSCc1nc[nH]c1C` was -4.5% (inactive). `CSc1nnc(NC(=O)c2nc(S(=O)(=O)Cc3ccc(C)cc3)ncc2Cl)s1`: the inhibition was 104% (active). For `COc1ccc(NC(C(=O)Nc2cccc(C(C)=O)c2)c2ccccc2)cc1` (configuration not stated), the inhibition is -4.2% (inactive). For the compound `CCCC(C(=O)NC1CCCC1)N(C(=O)Cn1nnc(-c2ccc(C)o2)n1)c1cccc(O)c1` (configuration not stated), the inhibition is -12.5% (inactive). As to `COC(=O)c1ccc(C(=O)OC)c(NC(=S)N2CCN(c3cc(Cl)ccc3C)CC2)c1`, the inhibition was 0.4% (inactive).

For `O=C(O)CSCC(=O)Nc1ccc(C(F)(F)F)cc1`, the inhibition was -2.9% (inactive).

With `CCN1CCC2(CC1)N=C(c1ccc(F)cc1)C(=S)N2C(=O)c1ccc(C)cc1`, the inhibition was 18% (inactive). Consider `O=C(NNc1ccccc1Cl)C(O)(c1cccc(C(F)(F)F)c1)c1cccc(C(F)(F)F)c1`, for which the inhibition was 55.6% (active). For `COc1cc(C(=O)N/C(=C\c2cn(C)c3ccccc23)C(=O)N2CCOCC2)cc(OC)c1OC`, the inhibition was -23.4% (inactive). For `CCN(CC)CCCNC(=O)c1cn(C)c2ccc(S(=O)(=O)N(C)C3CCCCC3)cc2c1=O`, the inhibition was 9.2% (inactive). As to `CC(C)C(=O)Nc1c2c(nn1-c1ccccc1)CSC2`, the inhibition was 7% (inactive). For `CCCc1nc(N)nc2c1C(=O)CC(C)(C)C2`, the inhibition is 16.2% (inactive). Turning to `CC(=O)O[C@]1(C(C)=O)CC[C@H]2[C@@H]3C=C(C)C4=CC(=O)CC[C@]4(C)[C@H]3CC[C@@]21C`, the inhibition is 39.9% (inactive).

For `CCS(=O)(=O)c1ccc(C(=O)NC)c(Cl)c1Cl`, the inhibition was 4.1% (inactive). Turning to `COc1cc(OC)cc(C(=O)N[C@H](C(=O)NNC(=O)c2ccc(Br)cc2)C(C)C)c1`, the inhibition is -8.2% (inactive).

On to `CCOC(=O)C1=C(CC)Nc2ccccc2N=C1N`, for which the inhibition is -14.1% (inactive). The result for `O=C(CNC(=O)OCc1ccccc1)Oc1cc2oc(=O)cc(-c3ccccc3)c2cc1Cl` reads 72.8% (active). For the compound `NC(=O)c1sc2nc3c(c(-c4ccccc4)c2c1N)CCC3`, the inhibition was 78.3% (active).

The values above are taken from PubChem BioAssay AID588850 (Sanford-Burnham Center for Chemical Genomics, 2011).
